The list is not random: actives were taken first. Their share in the collection is about 2.4%.
Pol iota inh – qHTS for Inhibitors of Polymerase Iota; DNA polymerase iota (Homo sapiens), Q9UNA4; Pol iota fluorescent replication assay, 10 min; Potency, µM (series often up to 115 µM), without a hit: top-dose activity, negative = inhibition, actives largely listed as inhibitors; 390,000 compounds, 1% hits; AID 588590, 2011
Target sequence (Q9UNA4 whole entry, looked up): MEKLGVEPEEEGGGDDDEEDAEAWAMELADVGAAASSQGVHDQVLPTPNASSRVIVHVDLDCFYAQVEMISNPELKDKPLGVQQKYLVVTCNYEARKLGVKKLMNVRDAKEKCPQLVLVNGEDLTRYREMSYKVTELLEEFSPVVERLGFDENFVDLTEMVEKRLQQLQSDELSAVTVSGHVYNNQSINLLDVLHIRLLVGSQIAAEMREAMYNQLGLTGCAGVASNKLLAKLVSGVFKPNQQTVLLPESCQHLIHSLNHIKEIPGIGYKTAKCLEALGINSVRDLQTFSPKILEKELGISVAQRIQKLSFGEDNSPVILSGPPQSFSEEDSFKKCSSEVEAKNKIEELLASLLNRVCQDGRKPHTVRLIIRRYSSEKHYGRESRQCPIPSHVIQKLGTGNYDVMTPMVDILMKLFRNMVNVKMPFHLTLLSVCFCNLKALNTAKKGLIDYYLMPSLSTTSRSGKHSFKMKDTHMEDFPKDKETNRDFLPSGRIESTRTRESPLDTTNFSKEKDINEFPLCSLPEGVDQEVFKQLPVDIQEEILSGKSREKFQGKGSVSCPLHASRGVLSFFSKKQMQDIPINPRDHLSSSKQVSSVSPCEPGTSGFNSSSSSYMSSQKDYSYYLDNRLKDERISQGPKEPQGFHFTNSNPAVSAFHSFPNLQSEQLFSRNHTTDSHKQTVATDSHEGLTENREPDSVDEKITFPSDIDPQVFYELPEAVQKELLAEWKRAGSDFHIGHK
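Pol iota at 10 nM preincubated 15 min with compounds at room temperature; reaction started with fluorescent substrate, 50 nM final. Fluorescence read kinetically at 0 and 10 min; buffer-only wells as negative control.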
FEN1 inh – qHTS Assay for the Inhibitors of Human Flap endonuclease 1 (FEN1); P39748; Recombinant FEN1 flap cleavage, fluorescence, 15 min; Potency, µM (series often up to 114 µM), inactives show at the highest dose activity change, negative = inhibition, most hits filed as inhibitors; 390,000 compounds, 0.35% hits; AID 588795, 2011; further: on the % scale 0 is the no-effect control and ±100 the full control effect; nearly all actives have a fitted effect of over 65% in size
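FEN1 at 10 nM preincubated with compounds 15 min at room temperature, then flap DNA substrate added at 50 nM final. Signal read at 0 and 15 min; concentration-response fitted with four-parameter Hill equation.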
WRN inhibitor – qHTS for Inhibitors of WRN Helicase | Bifunctional 3'-5' exonuclease/ATP-dependent helicase WRN (Homo sapiens), Q14191 | WRN helicase unwinding, fluorescent forked duplex, kinetic | Potency, µM (top dose mostly 114 µM), inactives show at the highest dose activity change, negative = inhibition, most hits filed as inhibitors | 360,000 compounds, 0.46% hits; further: on the % scale 0 is the no-effect control and ±100 the full control effect; nearly all actives have a fitted effect of over 55% in size
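Primary qHTS, 1536-well format. 20 nM WRN + compound, 15 min RT; start with 100 nM forked fluorophore/quencher duplex, 2 mM ATP (final); kinetic read ex 525/em 598 nm.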
POLB inh – qHTS Assay for Inhibitors of DNA Polymerase Beta | P06746 | AID 485314, 2010 | Pol beta primer extension/strand displacement, fluorescence kinetic | 340,000 compounds, 1.3% hits | Potency, µM (top dose mostly 114 µM), without a hit: top-dose activity change, negative = inhibition, usual class: inhibitors; further: on the % scale 0 is the no-effect control and ±100 the full control effect
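Pol beta (10 nM) was preincubated with compound for 15 min at room temperature. The reaction was then started with 50 nM substrate and read immediately and after a further 10 min at room temperature.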
Pol kappa inh – qHTS for Inhibitors of Polymerase Kappa | DNA polymerase kappa (Homo sapiens), Q9UBT6 | purified Pol kappa, fluorescent DNA synthesis assay, 10 min | Potency, µM (top dose mostly 107 µM), for inactives: at the highest dose activity, negative = inhibition, usual class: inhibitors | 400,000 compounds, 0.53% hits | AID 588579, 2011; further: on the % scale 0 is the no-effect control and ±100 the full control effect
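Here, compound and 10 nM enzyme are combined for 15 min at room temperature; adding 50 nM substrate (final) starts DNA synthesis, tracked by fluorescence at 0 and 10 min against buffer-only wells.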
Pol eta inh – qHTS for Inhibitors of Polymerase Eta. DNA polymerase eta (Homo sapiens), Q9Y253. recombinant Pol eta, fluorescent DNA replication assay. Potency, µM (titrated, usually from 114 µM), for inactives: at the top dose activity change, negative = inhibition, usual class: inhibitors. 390,000 compounds, 1.2% hits; further: on the % scale 0 is the no-effect control and ±100 the full control effect
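Fluorescent replication assay: 50 nM final substrate added after a 15 min room-temperature compound preincubation with 10 nM enzyme. Signal taken at 0 min and again at 10 min.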
An asterisk follows results filed as active; ? = inconclusive; . = no result shown; ! = a repeat was not active; [ ] = remark or other dose. The call rests on the fitted dose curve; in most records, active means well fitted curve in the direction sought with a large enough effect; inconclusive means small, poorly fitted or top-dose-only effect, or another doubt; inactive means no such curve, though single readings can be large; an effect the other way counts as inactive or inconclusive. Potency means the concentration at half of the fitted maximal effect.

SMILES	Pol iota inh	FEN1 inh	WRN inhibitor	POLB inh	Pol kappa inh	Pol eta inh
COc1cc(OC)cc(C(=O)Nc2nnc(NC(=S)Nc3ccccc3)s2)c1	5%	-13%	?	-3%	79µM*	?
CNc1ncnc2c1ncn2[C@H]1C[C@H](O)[C@@H](CO)O1	.	.	.	.	5%[19.4 µM]	.
COc1ccc(C2CC(c3ccccc3)=NN2C(=O)CCCC(=O)O)cc1 (configuration not stated)	-9%	21%	1%	4%	6%	9%
COc1ccc(NC(=O)CCS(=O)(=O)c2ccc3c(c2)oc(=O)n3C)cc1	50µM*	-4%	-4%[11.6 µM]	?	-24%	?
CC(C)(C)c1ccc(/C=C/C(=O)Nc2ccncc2)cc1	8%	-15%	-5%	?	1%	-24%
O=C(Nc1nnc(C2CCCCC2)s1)C1CC(=O)N(c2ccccc2)C1 (configuration not stated)	63%	2%	-1%	3%	4%	-15%
COC(=O)/C(=C/Nc1ccccc1)[N+](=O)[O-]	7%	-1%	-8%	0%	-4%	-2%
CCN(CC)C(=O)CC(c1ccc(OC)cc1)c1c(OC)cc(OC)c2ccc(=O)oc12 (configuration not stated)	79µM*	1%	-12%	?	?	?
CC(=O)c1ccc(N2CCN(C(=O)CCS(=O)(=O)c3ccc4c(c3)oc(=O)n4C)CC2)cc1	31%	2%	.	14%	9%	-11%
O=C(Nc1nc(-c2ccncc2)cs1)c1ccco1	?	3%	-13%[57.1 µM]	40µM*	-13%	?
CC(=O)N(C)c1ccc(/C=C2\C=Cc3ccccc32)cc1	-5%	-20%	.	.	2%	.
COc1ccc(-c2nc(CSc3nncn4c3cc3occc34)c(C)o2)cc1	?	7%	.	3.5µM*	?	-14%
CCc1nnc(NC(=O)CSc2ccc(-c3nc4ccccc4[nH]3)cn2)s1	?	-9%	-25%	35µM*	-32%	?
Cc1ccc(/C=C/C(=O)OCC(=O)NC(=O)NCc2ccco2)cc1	?	15%	-4%[11.6 µM]	.	-45%	50µM*
CCOC(=O)c1c2c(n(-c3ccc(OC)cc3)c1C)C(=O)C(=O)c1ccccc1-2	8.9µM*	-23%	-18%	.	-6%	3.2µM*
C[C@@H]1COc2cc(N3CC[C@H](O)C3)ccc2S(=O)(=O)N1	.	.	4%	.	.	.
O=C1c2cccnc2C(Nc2ccccc2)N1Cc1ccco1 (configuration not stated)	13µM*	13%	-7%	0%	-1%	-25%
COc1cc(/C=N/NC(=O)COc2ccc([N+](=O)[O-])cc2)ccc1OCC(=O)N1CCOCC1	-8%	5%	-3%	18µM*	-16%	-1%
CSc1nc2sc3c(c2c(=O)n1-c1ccccc1)CCC(C(C)(C)C)C3 (configuration not stated)	-5%	-6%	.	?	7%	-8%
N#CCC(=O)N1CC2(CC(c3cccc(NC(=O)COc4ccc(Cl)cc4)c3)=NO2)C[C@@H]1C(N)=O (some centres not stated)	9%	7%	7%	2%	-12%	-5%
Cc1ccc(CNC(=O)c2nnn(CC(=O)Nc3cc(C)ccc3C)c2N)cc1	-6%	-2%	.	7.9µM*	-21%	-12%
COc1cc(C2Nc3cccc4cccc(c34)N2)cc(OC)c1O	?	-15%	-11%[11.6 µM]	45µM*	-6%	?
N#Cc1ccccc1S(=O)(=O)N1CCN(Cc2cc3c(cc2Br)OCCO3)CC1	.	.	8%	.	.	-7%
O=C(CSc1oc(-c2ccco2)nc1S(=O)(=O)c1ccc(Br)cc1)c1ccc(Cl)cc1	89µM*	-36%	.	12%	?	-3%
COc1ccc(NC(=O)C(Cl)=C(Cl)Cl)cn1	35%	11%	4%	16%	0%	-11%
SMILES	Pol iota inh	FEN1 inh	WRN inhibitor	POLB inh	Pol kappa inh	Pol eta inh
CCN(c1ccccc1)S(=O)(=O)c1cc(C(=O)NCc2ccco2)ccc1C	?	7%	-4%[11.6 µM]	.	-14%	79µM*
CCn1c(C)cc(/C=C2/NC(=O)N(CC(=O)Nc3cccc(C)c3)C2=O)c1C	0%	-15%	-2%	-2%	-25%	10%
CCC(=O)n1nc(-c2ccco2)nc1SCc1ccccc1	14%	-14%	-2%	22µM*	-4%	-8%
N#CC(=Cc1ccc(O)c(O)c1)C(=O)NCc1ccccc1	71µM*	-19%	.	.	-29%	.
CCOC(=O)c1c(O)c2c([nH]c1=O)CCCC2	-12%	-3%	8%	14%	-9%	-6%
Clc1ccc(Cn2cc3c(n2)-c2cc4ccccc4n2C3)cc1	22%	-22%	.	.	1%	.
Cc1onc(-c2ccccc2)c1C(=O)Nc1sc2c(c1C#N)CCC2	20µM*	?	50µM*	20µM*	?	28µM*
CCNc1nc(Cl)nc(-c2cn(-c3ccccc3)c3ccccc23)n1	-18%	9%	-1%	79µM*	-8%	3%
COc1cc2nc(NC3CCN(C)CC3)nc(NC3CCN(C)CC3)c2cc1OC	5%	45µM*	.	.	11%	.
Cc1ccc(NC(=O)NNC(=O)c2cc3ccccc3cc2O)cc1	-24%	-5%	-5%	?	-17%	-12%
COc1ccc(OC)c(NC(=O)c2ccc(-c3nc(CSc4ccccc4)c(C)o3)cc2)c1	41%	-8%	.	8%	-2%	-20%
C=CCOC(=O)N1CCC2CC1c1c(-c3ccc(C(F)(F)F)cc3)cccc12 (configuration not stated)	.	.	4%	.	.	.
Cc1ccc(Cc2c(C(C)(C)C)nc3cc(C)c(Br)c(C)n23)cc1	.	.	-4%	.	.	.
COc1ccc(Cl)cc1NC(=O)CN(c1cc(C)cc(C)c1)S(=O)(=O)c1c(C)n[nH]c1C	79µM*	?	.	-9%	?	?
CCN(CC)CCCNC(=O)CSc1nc2nc(C)c(Cc3ccccc3C)c(C)n2n1	34%	-4%	.	10%	10%	-10%
CC[C@H](NC(C)C)[C@H](O)c1ccc(O)c(O)c1	.	.	.	.	-7%[12 µM]	.
O=C(O)CN1C(=O)/C(=C\c2cccc(OCc3ccc(Cl)cc3)c2)SC1=S	?	6%	?	?	-31%	50µM*

Assay outcomes from PubChem BioAssay.
